aSyn rescue: alpha-synuclein toxicity inhibition in yeast; Yeast expressing alpha-synuclein, growth rescue, BacTiter-Glo, 24 h; Potency, µM (doses to about 46.1 µM), for inactives: at the highest dose growth rescue (activation), most hits filed as activators; 370,000 compounds, 0.14% hits; AID 652106; also: % of control where 0% means no effect; nearly all actives have a fitted effect of over 65% in size
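Screening used galactose-induced yeast with toxic alpha-synuclein levels, exposed to compound for 24 hr at 30 deg C. Cell growth, read with BacTiter-Glo luminescence, gave the measured signal.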
FUS suppressor: FUS proteinopathy suppression in yeast. S. cerevisiae FUS-expressing, growth rescue, OD600, 24 h. Potency, µM (titrated, usually from 76.6 µM), hits mostly activators. 390,000 compounds, 0.24% hits;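 also: plate controls were DMSO vehicle for no effect and reference control for full effect; nearly all actives have a fitted effect of over 55% in size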
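Galactose (2%) drives FUS expression in yeast precultured in raffinose; seeding density OD 0.005. Test compounds incubated 24hr at 30C and 99% humidity before absorbance at 600 nm was measured.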
Abeta rescue: compounds reversing amyloid beta toxicity in yeast | Potency, µM (series often up to 46.1 µM), most hits filed as activators | 410,000 compounds, 0.063% hits | yeast expressing A-beta42, growth rescue, OD600, 48 h; response scale: 0% DMSO, 100% iron-clioquinol control | AID 1347071; also: nearly all actives have a fitted effect of over 55% in size
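Yeast growth medium received pinned compounds, then yeast cells expressing toxic A-beta were added; plates incubated at 30 C for 48 hr. Growth read as absorbance at 600 nm, normalized to DMSO and equimolar FeCl3 plus clioquinol controls.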
TDP-43 yeast inh: inhibitors of TDP-43 toxicity in yeast; TDP-43 expressing yeast growth rescue, BacTiter-Glo, 24 h; Potency, µM (series often up to 46.1 µM), for inactives: top-dose growth rescue (activation), hits mostly activators; 410,000 compounds, 1.8% hits; also: % of control where 0% means no effect; nearly all actives have a fitted effect of over 50% in size
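Cell-based yeast growth screen: TDP-43 expression induced in galactose, inoculum OD600=0.02 after raffinose pregrowth to mid-log. Read-out BacTiter-Glo luminescence at 24 hr, 30 deg C; inhibition of toxicity seen as signal increase.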
An asterisk follows results filed as active; i = inactive; ? = inconclusive; nt = no result shown; [ ] = remark or other dose. Compounds with a hit are over-represented: about 2.1% of the library has one in this group of screens. Calls follow the shape of the dose curve; as a rule, active = well fitted curve in the direction sought with a large enough effect; inconclusive = small, poorly fitted or top-dose-only effect, or another doubt; inactive = no such curve, though single readings can be large; an effect the other way counts as inactive or inconclusive. Potency is read from the fitted curve at half-maximal effect.

SMILES	aSyn rescue	FUS suppressor	Abeta rescue	TDP-43 yeast inh
Cc1cc2n(n1)C(c1sccc1C)Nc1ccccc1-2 (configuration not stated)	-2%	i	i	18µM*
COc1nc2ccccc2nc1N1CCN(Cc2ccc3c(c2)OCO3)CC1	1%	i	i	14µM*
CC1=NN(/C(=N\c2nnc(C)s2)Nc2ccc(C(C)(C)C)cc2)[C@H](c2ccc(C)cc2)S1	0%	?	i	35µM*
Cc1ccc(-c2ccc(CN3C(C)C(=O)N(Cc4cn(Cc5ccco5)nn4)CCS3(=O)=O)cc2)c(C)c1 (configuration not stated)	?	?	i	35µM*
O=C(NCc1cccc(Cl)c1)c1ccc(-c2cccnc2)c2ccoc12	3%	i	i	35µM*
Cc1cccc(Nc2nc(NCc3ccco3)nc(N)c2[N+](=O)[O-])c1	5%	i	i	3%
CN1C(=O)/C(=C2\SC(N3CCCCCC3)=NC2=O)c2ccccc21	7%	i	i	16µM*
Cc1cc(C)c2nc(N3CCCN(C(=O)c4ccco4)CC3)c(C#N)cc2c1	nt	i	i	18µM*
CN(C)c1ccc(C2CCc3ccccc3N2C(=O)c2ccccc2)cc1 (configuration not stated)	-8%	nt	nt	nt
CC(=O)n1cc(N(C(=O)CCl)c2ccc(Cl)cc2)c2ccccc21	2%	i	i	22µM*
CCCCOc1ccc(NC(=O)Nc2nnc(C)s2)cc1	1.3µM*	i	i	7%
Cc1cc(C)c(S(=O)(=O)Nc2cccc3cccnc23)c(C)c1	-2%	nt	nt	nt
O=C(OCC(=O)c1cccc2ccccc12)c1ccc(CO)cc1	16%	i	i	14µM*
COc1cccc(CN2C(=O)[C@@H]3Cc4c([nH]c5ccccc45)C(C)(C)N3C2=O)c1	nt	?	10µM*	nt
COc1cccc(C(=O)NCCc2csc(-c3ccc(Cl)cc3)n2)c1	nt	i	i	35µM*
O=C(COC(=O)/C=C/c1ccco1)NCCc1ccccc1	3%	i	i	16µM*
CCOC(=O)c1cnc2c(OC)cccc2c1Nc1cccc(O)c1	-17%	i	i	15%
Cc1cccc(-c2nn3c(=O)cc(CN4CCN(S(=O)(=O)c5ccc(Cl)cc5)CC4)nc3s2)c1	nt	?	i	5%
COc1ccccc1OCCCn1cc(C#N)c2ccccc21	1%	i	i	35µM*
Cc1cc(C)cc(NC(=O)Nc2cccs2)c1	nt	i	i	13%
O=C(CSc1nnc(-c2cnccn2)n1-c1ccccc1)c1ccc(F)cc1	nt	i	nt	nt
COc1ccc(OC)c(S(=O)(=O)Nc2ccc(C(=O)Nc3cc(C)on3)cc2)c1	nt	i	nt	nt
Cc1c(CCNC(=O)Cc2ccc(F)cc2)sc2nc(-c3ccc(F)cc3)nn12	nt	i	i	?
COC(=O)c1cc2occc2n1Cc1ccc(F)cc1Cl	nt	i	i	25%
COCCCNC(=O)CCC(=O)N1Cc2ccccc2Oc2ncccc21	nt	i	i	-9%
SMILES	aSyn rescue	FUS suppressor	Abeta rescue	TDP-43 yeast inh
O=C(Cn1c(=O)nc(-c2ccccc2)c2ccccc21)NCCc1ccc(Cl)cc1	nt	i	i	14%
O=C1[C@@H]2C(c3ccccc3Cl)=NO[C@@H]2C(=O)N1Cc1ccccc1	2%	i	?	14µM*
O=C(OCc1cc(=O)n2nc(-c3cccs3)sc2n1)c1ccccc1Cl	nt	i	i	12%
O=C(OCc1ccccc1)N1CCN(/[N+]([O-])=N/Oc2ccc([N+](=O)[O-])cc2[N+](=O)[O-])CC1	-59%	nt	nt	nt
CS(=O)(=O)c1nc(-c2ccc(Br)cc2)cs1	nt	i	nt	nt
N#C/C(=C\c1c(Cl)cccc1Cl)c1nc2ccccc2[nH]1	-46%	i	i	11µM*
COc1cccc(CNC(=O)CCc2c(C)nn(-c3ccc(N4CCCC4)nn3)c2C)c1	nt	i	i	-2%
Cc1occc1C(=O)N1CCN(c2ccc([N+](=O)[O-])cc2)CC1	-1%	i	i	0%
CC(=O)Nc1ccc(NS(=O)(=O)c2c(C)nc3sccn3c2=O)cc1	nt	i	i	7%
Nc1ccc(Cl)c(-c2nc3ncccc3o2)c1	1%	?	i	-6%
Cc1cccc(NCc2nc3ccccc3n2Cc2ccccc2)c1	0%	i	?	16µM*
O=S(=O)(Nc1ccc(F)cc1F)c1ccc(Br)s1	nt	i	i	20µM*
CCOC(=O)c1c(NC(=O)c2cc(-c3cccc(Cl)c3)on2)sc(C(C)=O)c1C	nt	i	i	2%
C[C@@]12C(=O)Nc3ccc(Cl)cc3C(=O)N1[C@H]1c3cc(Br)ccc3OC[C@@H]1[C@@H]2c1ccccc1	10%	28µM*	i	10%
CC(C)c1cc(C(C)C)c(S(=O)(=O)NC(c2ccccn2)C23CC2C3)c(C(C)C)c1 (configuration not stated)	?	?	i	22µM*
CN(Cc1ccccc1)/[N+]([O-])=N/Oc1ccc([N+](=O)[O-])cc1[N+](=O)[O-]	-72%	nt	nt	nt
Nc1cc2c(cc1C(=O)c1ccccc1F)OCCO2	3%	i	i	18µM*
Cc1ccc(N(CC(=O)N2CCN(c3cc(C)ccc3C)CC2)S(=O)(=O)c2c(C)nn(C)c2C)cc1	nt	?	i	35µM*
Cc1cccc(N2CCN(C(=O)c3cc4ccc5cccnc5c4[nH]3)CC2C)c1 (configuration not stated)	nt	?	i	8.9µM*
NC(=O)C1CCN(C2CC(=O)N(c3cccc(F)c3)C2=O)CC1 (configuration not stated)	-72%	i	i	?
Cc1ccc(CNC(=O)CSc2nc3c(sc4ccccc43)c(=O)n2CCCC(=O)NCCO)cc1	nt	i	i	0%
CCOC(=O)c1c(-c2ccccc2)csc1NC(=O)c1cc(-c2ccc(Cl)cc2)on1	nt	i	i	13%
CCCn1nc(C(=O)NNC(=O)c2ccc(C)c(C)c2)c2ccccc2c1=O	2%	nt	i	19%
Clc1ccc(CSc2nnc(-c3c[nH]c4ccccc34)o2)cc1	-1%	i	i	-18%
Cc1cc(Br)c2nc(-c3ccccc3)c(Cc3cccc(Cl)c3)n2c1	-7%	?	i	11µM*
COC(=O)N1C(=O)[C@](c2ccc(Cl)cc2)(C(C)C)N1C(=O)OC	6%	i	i	35µM*
COc1ccc(S(=O)(=O)Nc2cccc3cccnc23)c([N+](=O)[O-])c1	22µM*	nt	nt	nt
COc1ccc2nc(-c3ccccc3)cc(C(=O)OCC(=O)N3CC(C)OC(C)C3)c2c1 (configuration not stated)	3%	?	i	22µM*
Cc1cc(C(=O)NCc2ccccc2C)c2c(C)nn(-c3cccc(F)c3)c2n1	nt	i	i	3%[9.22 µM]

Screening data from PubChem BioAssay.
